Screening results: PubChem, National Center for Advancing Translational Sciences (NCATS)
HEK293 cAMP cs = raises cAMP in parental HEK293 cells, TSHR agonist counter-screen. parental HEK293 CNG cAMP sensor, membrane potential fluorescence. Potency, µM (doses to about 57.1 µM), usual class: activators. 2.5% of 73,000 active; note: nearly all actives have a fitted effect of over 55% in size
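Parental HEK 293 cells stably expressing a modified CNG channel (no TSHR) report cAMP rise as membrane depolarization. Membrane potential dye with 100 uM RO 20-1724 was loaded for 60 min at room temperature, then compound added for 30 min; fluorescence read at 590 nm.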
Imprint erasure = genomic imprint erasure induction; mouse ES Peg3-LacZ reporter, beta-gal luminescence, 40 h; Potency, µM (top dose mostly 60.7 µM), actives largely listed as activators; 0.02% of 110,000 active; AID 1948
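Imprint erasure is scored as LacZ activity from the silenced maternal Peg3 allele in feeder-free female ES cells cultured 40 h with LIF. Luminescence is normalized to in-plate negative controls and fitted to the Hill equation.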
TSHR ag = activates the human thyroid stimulating hormone receptor | P16473 | 0.48% of 73,000 active | AID 926 | HEK293-CNG-TSHR cells (CNG channel as cAMP sensor), membrane potential dye, cAMP | Potency, µM (series often up to 57.1 µM), hits mostly activators; active = well fitted activation curve with a large enough effect in the main read-out, with a control signal flat, not every such curve was filed as active; inconclusive = small, poorly fitted or top-dose-only effect, or a change in a side signal; inactive = no such curve, though single readings can be large or run the other way; reference of the percent scale not stated here;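 note: the control signal comes from parental cells without the receptor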
Target sequence (P16473 whole entry, looked up): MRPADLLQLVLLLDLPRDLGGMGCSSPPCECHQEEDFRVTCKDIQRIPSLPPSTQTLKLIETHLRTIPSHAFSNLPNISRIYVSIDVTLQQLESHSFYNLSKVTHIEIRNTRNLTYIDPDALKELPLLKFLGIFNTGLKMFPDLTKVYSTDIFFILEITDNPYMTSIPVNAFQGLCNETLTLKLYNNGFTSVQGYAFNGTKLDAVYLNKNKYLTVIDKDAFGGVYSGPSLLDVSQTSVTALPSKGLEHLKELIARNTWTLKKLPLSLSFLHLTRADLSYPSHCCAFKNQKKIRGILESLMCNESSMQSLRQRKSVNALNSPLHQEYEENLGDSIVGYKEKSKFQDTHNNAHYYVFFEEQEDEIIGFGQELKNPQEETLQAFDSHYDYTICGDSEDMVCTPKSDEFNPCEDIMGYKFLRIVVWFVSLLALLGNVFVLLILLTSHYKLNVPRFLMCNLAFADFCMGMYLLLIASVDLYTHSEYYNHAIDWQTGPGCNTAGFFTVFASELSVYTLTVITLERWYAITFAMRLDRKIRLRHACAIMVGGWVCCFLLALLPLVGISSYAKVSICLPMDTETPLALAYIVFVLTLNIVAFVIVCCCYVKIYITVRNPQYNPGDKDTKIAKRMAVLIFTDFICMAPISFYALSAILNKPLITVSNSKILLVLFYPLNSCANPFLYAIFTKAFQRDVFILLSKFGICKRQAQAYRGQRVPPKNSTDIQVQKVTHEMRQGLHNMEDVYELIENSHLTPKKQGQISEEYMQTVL
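HEK 293 cells stably expressing TSHR and a cAMP-gated CNG channel; parental CNG-only cells as counterscreen. Cells preloaded 60 min with membrane potential dye plus 100 uM RO 20-1724, then compound 30 min; fluorescence read at 590 nm.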
Of the large screens only hits and unclear results are named; the others gave an inactive call. The sample as a whole holds a higher share of hits than the screen did. Unless noted, calls come from the whole dose curve; as a rule, active = well fitted activation curve with a large enough effect; inconclusive = small, poorly fitted or top-dose-only effect; inactive = no such curve, though single readings can be large or run the other way.

COC(=O)c1ccc(NC(=O)c2ccc(CN3CCOCC3)cc2)cc1	none
Cn1c(=O)cc(OCC(=O)NCc2ccc(F)cc2Cl)c2ccccc21	none (no result: HEK293 cAMP cs, TSHR ag)
CCC(C)(C)n1nnnc1CN(Cc1ccc(Cl)cc1)Cc1ccco1	HEK293 cAMP cs 10µM, TSHR ag inconclusive
CCCNC(=O)Cn1c(=O)cc(C)c2c(C)nn(-c3cccc(F)c3)c21	none (no result: HEK293 cAMP cs, TSHR ag)
CCOc1ccc(CNC(=O)CCS(=O)(=O)c2cc3c4c(c2)CCN4C(=O)CC3)cc1OC	none (no result: HEK293 cAMP cs, TSHR ag)
CC(C)(C)n1nnnc1CN(Cc1ccco1)Cc1cc2cc3c(cc2[nH]c1=O)OCO3	none
Cc1cc(C)c2nc(SCC(=O)N3CCCCC3)c(C#N)cc2c1	HEK293 cAMP cs inconclusive, TSHR ag inconclusive
COc1ccc(-c2cc(C(C)=O)c(C)n2CCC(=O)Nc2ccc(C(F)(F)F)cc2)cc1	none (no result: HEK293 cAMP cs, TSHR ag)
CCOC(=O)C1=C(C)Nc2ncnn2C1c1ccc2c(c1)OCO2 (centres undefined)	TSHR ag 3.2µM
Cn1c(C(=O)N(Cc2ccccc2)Cc2ccccn2)cc2sccc21	HEK293 cAMP cs 16µM, TSHR ag inconclusive
Cc1cc(NC(=O)c2ccccc2Oc2ccccc2)no1	HEK293 cAMP cs inconclusive, TSHR ag inconclusive
N#Cc1nc(COc2ccccc2)oc1N1CCOCC1	none
Cc1ccc2c(c1)cc(CN(Cc1cccs1)C(=O)c1ccco1)c1nnnn12	HEK293 cAMP cs 16µM, TSHR ag inconclusive
O=C(CSc1nc2c([nH]c3ccccc32)c(=O)n1-c1ccccc1)N1CCCCCC1	none (no result: HEK293 cAMP cs, TSHR ag)
Cc1cc(NC(=O)c2cc(-c3cccnc3)nc3c(C)c(C)ccc23)no1	HEK293 cAMP cs 25.1µM, TSHR ag inconclusive
Cn1c(=O)c2c(nc(N3CCNCC3)n2Cc2cccc3ccccc23)n(C)c1=O	none
COc1ccc(CN(C(=O)CNC(=O)c2ccco2)C(C(=O)NC2CCCC2)c2ccco2)cc1 (centres undefined)	none (no result: Imprint erasure)
O=C(Cc1cccs1)NC1CC(=O)N(c2cccc(F)c2)C1 (centres undefined)	none (no result: HEK293 cAMP cs, TSHR ag)
C[C@@H]1[C@H](O)[C@@H](C)/C=C/C=C/C=C/C=C/C=C/C=C/C=C/[C@H](O[C@@H]2O[C@H](C)[C@@H](O)[C@H](N)[C@@H]2O)C[C@@H]2O[C@](O)(C[C@@H](O)C[C@@H](O)[C@H](O)CC[C@@H](O)C[C@@H](O)CC(=O)O[C@H]1C)C[C@H](O)[C@H]2C(=O)O	none
Cc1cccc(C)c1NC(=O)C(c1cccs1)N(Cc1ccco1)C(=O)Cn1nnc2ccccc21 (centres undefined)	HEK293 cAMP cs 15.8µM, TSHR ag inconclusive
c1ccc(Cc2nnc(SCc3nc(-c4cccs4)no3)n2-c2ccccc2)cc1	none (no result: HEK293 cAMP cs, TSHR ag)
COc1cc(CNCCSc2nnnn2C)ccc1OCc1ccc(C)cc1	none (no result: HEK293 cAMP cs, TSHR ag)
O=C(NC1CCCCC1)C(c1ccc(F)cc1)N(Cc1ccco1)C(=O)Cn1nnc2ccccc21 (centres undefined)	HEK293 cAMP cs 15.8µM, TSHR ag inconclusive (no result: Imprint erasure)
Cc1ccc(CNC(=O)Cn2c(=O)n(Cc3ccccc3)c(=O)c3c2c2cc(C)ccc2n3C)cc1	none (no result: HEK293 cAMP cs, TSHR ag)
O=C(NCc1ccco1)C(c1ccccc1)N(CC1CCCO1)C(=O)Cn1nnc2ccccc21 (centres undefined)	none
O=c1[nH]c2[nH]c(=S)[nH]c(=S)c2[nH]1	none
C=CCOC(=O)C(C(C)=O)C(NC(=O)OC)c1cccc(F)c1 (centres undefined)	none (no result: Imprint erasure)
COc1ccc(NC(=O)c2cc(Cl)ccc2NC(=O)c2ccco2)c(OC)c1	HEK293 cAMP cs 25µM, TSHR ag inconclusive
Cc1ccc(OCCSc2nc3ccc(NC(=O)c4ccc(F)cc4)cc3s2)cc1	none (no result: HEK293 cAMP cs, TSHR ag)
Cc1ccc(C)n1-c1nnc(N2CCC(C(=O)Nc3ccccc3Br)CC2)s1	none (no result: HEK293 cAMP cs, TSHR ag)
COc1cccc(Oc2cn[nH]c2-c2ccc(OC)cc2O)c1	HEK293 cAMP cs inconclusive, TSHR ag inconclusive
Cc1ccc(-c2cc(C(=O)Nc3cc(C)on3)c3ccccc3n2)c(C)c1	HEK293 cAMP cs inconclusive, TSHR ag inconclusive
Cc1cccc(OCCCC(=O)Nc2ccc(N3CCOCC3)cc2)c1	TSHR ag 3.2µM
Cc1ccc(NC(=O)C2CCC(CNS(=O)(=O)c3cccs3)CC2)cc1C (centres undefined)	none (no result: HEK293 cAMP cs, TSHR ag)
N#Cc1nc(COc2ccc(Br)cc2)oc1N1CCCCCC1	HEK293 cAMP cs 25µM, TSHR ag inconclusive
O=C(N/N=C1/C[C@@H](O)[C@@H](O)[C@@H]2[C@@H]3C(=O)N(C[C@@H]4CCCO4)C(=O)[C@H]3CC[C@H]12)OCc1ccccc1	none (no result: Imprint erasure)
Cc1cc(C)cc(NC(=O)Nc2c[nH]c(=O)[nH]c2=O)c1	none (no result: HEK293 cAMP cs, TSHR ag)
Cc1ccccc1C(C(=O)NCc1ccco1)N(CC1CCCO1)C(=O)Cn1nnc2ccccc21 (centres undefined)	HEK293 cAMP cs inconclusive, TSHR ag inconclusive
COc1ccc(NC(=O)CSc2nnc(NC(=O)Nc3ccccc3)s2)cc1OC	none (no result: HEK293 cAMP cs, TSHR ag)
N#CCSc1nc2c(sc(=S)n2Cc2ccco2)c(=O)n1-c1ccc(F)cc1	HEK293 cAMP cs inconclusive, TSHR ag inconclusive
CCOc1ncccc1C(=O)OCc1ccc(C(=O)OC)o1	none
O=C(O)CC[P+](c1ccccc1)(c1ccccc1)c1ccccc1	HEK293 cAMP cs 3.2µM, TSHR ag inconclusive
CCc1ccc(C2=NN(CCC(=O)NCCc3ccccc3)C(=O)CC2)cc1	none (no result: HEK293 cAMP cs, TSHR ag)
Cc1ccc(C(CC(=O)Nc2ccc(F)c(Cl)c2)N2Cc3ccccc3C2=O)cc1 (centres undefined)	none (no result: HEK293 cAMP cs, TSHR ag)
COC(=O)c1ccc(CSc2nc3c([nH]c4ccccc43)c(=O)n2-c2cccc(OC)c2)o1	none (no result: HEK293 cAMP cs, TSHR ag)
O=C(Nc1cccc2c1CCCC2)c1ccc(Br)o1	HEK293 cAMP cs 25µM, TSHR ag inconclusive
